For 40 molecules, growth results are on record in PubChem BioAssay (NCI).

Molecules are shown by their SMILES. Values joined by “and” are separate entries in the source; they are usually repeats but may differ in a detail not shown here. Equal entries are not always repeated. This is part of a sample that, as a whole, favours compounds with a hit. Of some 83,000 tested, about 20% had one in any assay.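 For each line, cells grew in 96-well plates with the test compound present at a single concentration for 48 hours.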 Active and inactive are the calls of the source. The calls were made as follows: active = growth percent below 10; inactive = the rest.

This experiment has as its system MDA-MB-468 breast. Description: NCI-60 one-dose screen, 48 h (100 = growth as untreated, 0 = no growth, -100 = all killed). Conditions: 10 µM unless noted.
Turning to `COc1ccc(/C=C/C(=O)N2CCC(O)CC2)cc1OC1CCCC1`, the growth is 114% (inactive). In the case of `O=C(Nc1ccc2c(c1)C(=O)c1ccccc1-2)c1ccccc1` it was 85.6% (inactive). In the case of `COc1ccc(C2CC(n3ccnc3)c3cc(OC)c(OC)c(OC)c32)cc1O` (stereo not given) it was 78.6% (inactive); in that of `Cc1ccc(C2CC(c3cccc(Nc4ccncc4)c3)=NN2c2ccccc2)cc1` (stereo not given), -78.5% (active); in that of `O=C(OCC(O)(CO)C(=O)NC12CC3CC(CC(C3)C1)C2)c1ccc(Cl)cc1` (stereo not given), 100% (inactive). In the case of `Cc1ccc(NC(=O)C(Cl)Cl)cc1` it was 90.9% (inactive); in that of `C=C1C(=O)O[C@H]2[C@H]1CC/C(COC(=O)c1cc3ccccc3s1)=C\CC[C@@]1(C)O[C@@H]21`, -48.4% (active); in that of `c1cncc(CNc2ccccc2-c2nnc(Nc3ccc4c(c3)OCO4)o2)c1`, -1.51% (active).

In the case of `C=C(C)[C@@H]1CC[C@]2(C)[C@H](C(=O)C=C3[C@@H]4C[C@](C)(C(=O)N5CCN(C)CC5)CC[C@]4(C)CC[C@]32C)[C@@]1(C)CCC#N`, the growth was -76.5% [100 µM] (active). In the case of `CC(=O)OC1CCC2(C)C(CCC3C4CC=C(C(C)=O)C4(C)OC(=O)CC32)C1` (stereo not given) it was -72.4% (active); in that of `Cc1c2cc[nH]c(=O)c2c(C)c2c1[nH]c1ccc(OC(=O)c3ccccc3)cc12`, 12.6% (inactive).

As to `CC(C)(C)c1ccc(-c2nnc(-c3nc4ccccc4nc3Cl)o2)cc1`, the growth is 7.12% (active). The result for `COC(=O)c1cc(=O)nc(N/N=C/c2ccccc2O)s1` reads 98% (inactive); that for `COc1ccc(CNc2c3ccccc3nc3ccccc23)cc1F`, -18.7% (active). The result for `Nc1nc(N)c2cc(NCc3ccc(Cl)c(Cl)c3)ccc2n1` reads -84.7% (active).

Turning to `Brc1ccc(Nc2csc(-c3ccccn3)n2)cc1`, the growth was 97.5% (inactive). In the case of `N#Cc1c(N)nc(Nc2nc3ccccc3[nH]2)nc1-c1ccc(Cl)cc1` it was 111% (inactive); in that of `Cn1ccnc1C(=O)C(=O)Nc1ccc(CC(=O)Nc2ccccc2)cc1`, 109% (inactive). The result for `O=C(/C=C/c1ccccc1)Nc1ncc(Cc2ccccc2)s1` reads 29.7% (inactive); that for `CN1CCN(c2ccc(NC3=C(Cl)C(=O)c4ncccc4C3=O)cc2C(F)(F)F)CC1`, -79.2% (active). On to `Cc1ccc(C2CC(c3ccc(Nc4nc(NCCO)nc(Nc5ccc(Cl)cc5)n4)cc3)=NN2c2cc(Cl)cc(Cl)c2)cc1` (stereo not given), for which the growth was 102% (inactive).

On to `COc1ccc(-c2cc(=O)c3c(O)cc(O)cc3o2)cc1`, for which the growth was 121% (inactive) and 96.2% (inactive). In the case of `N#Cc1c(-c2ccccc2)cc(-c2ccccc2)n(CCCCC(=O)O)c1=O` it was 89.1% (inactive).

Take `COc1ccc(Nc2ccc3ccccc3c2)cc1`: the growth is -2.03% (active).

As to `Cn1c(-c2ccccc2)cc(=O)n1-c1ccccc1`, the growth was 105% (inactive).

`Clc1ccc2c(c1)C(N1CCNCC1)=Nc1ccccc1O2`: the growth is -48.3% (active). In the case of `COc1ccc(Br)c2ccccc12` it was 100% (inactive).

Consider `CCN(CC)c1nc(SCC(=O)Nc2nc3ccc(C)cc3s2)nc(-c2ccccc2)c1C#N`, for which the growth was 86.7% (inactive). The result for `CC(C)(C)c1ccc(C(O)CCCN2CCC(C(O)(c3ccccc3)c3ccccc3)CC2)cc1` (stereo not given) reads -97.1% (active); that for `O=C(Nc1ccc(Br)cc1)Nc1ccccc1Cl`, 69.2% (inactive); that for `COc1cc(/C=C/c2cc(/C=C/c3ccc(O)c(OC)c3)n(-c3ccccc3)n2)ccc1O`, -31.9% (active). The result for `O=C1N(Cc2ccccc2Cl)c2ccccc2C12NN=C(c1ccccc1)S2` (stereo not given) reads 57.2% (inactive); that for `COc1ccc2c(c1)nc(N)c1c3cc(C)c(C)cc3cn21`, 48.3% (inactive). The result for `O=C1C(Nc2ccccn2)=C(I)C(=O)c2ncccc21` reads -70.1% (active); that for `CC(=O)Cc1cccnc1`, 97.1% (inactive); that for `CC(C)(C)CC(C)(C)c1ccc(OCCOCCSC(=N)N)cc1`, -47.3% (active). In the case of `COc1ccc(-c2nc(Nc3ccc(F)cc3)nc(Nc3ccc4c(c3)nc(C)n4Cc3ccccc3)n2)cc1`, the growth was 28.4% (inactive).

For the molecule `COc1ccc(-c2nn(-c3cccc(Cl)c3)cc2C=C(C#N)C#N)cc1`, the growth is -2.82% (active). In the case of `Oc1ccc(C#CCOc2ccccc2)cc1CNCCN(Cc1ccccn1)Cc1ccccn1` it was -10.4% (active). Turning to `Cc1cc2c(-c3nc4ccccn4c3NC34CC5CC(CC(C5)C3)C4)c(O)c(O)cc2c(O)c1-c1c(C)cc2c(-c3nc4ccccn4c3NC34CC5CC(CC(C5)C3)C4)c(O)c(O)cc2c1O`, the growth was -10.7% (active).
